Laboratory results as given in the supplement of paper PMC10849652.
Targets with a hit are over-represented here; the source holds about 8,800 in all. About 0.5% of all pairs of compound and target were hits. Unmarked numbers belong to inactive results.

Assays:
Test in all cases: log2 fold change, soluble protein after heating vs DMSO (PISA); higher = thermal stabilisation; K562 lysate, 10 uM; active = over 0.2 and 3.5 SD of the protein, either way, in both replicates (recomputed)
vemurafenib = compound: CCCS(=O)(=O)Nc1ccc(F)c(C(=O)c2c[nH]c3ncc(-c4ccc(Cl)cc4)cc23)c1F [vemurafenib]
Summary of the method: (§1)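 Dounce homogenisation of K562 pellets in PBS pH 7.4 with 1 mM MgCl2 produced a crude extract, used at 1 mg/mL protein. Exposure to 10 μM compound lasted 30 min, and aliquots were then heated for 3 min across 48°C-58°C, pooled and brought to 0.5% NP-40 at 4°C. The supernatant after 21,000xg for 90 min was quantified by TMTpro 16plex LC-MS/MS with channel sums equalised. Duplicate values are given as log-two fold change in thermal stability relative to solvent controls.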

[1] = compound: CCCS(=O)(=O)Nc1ccc(F)c(C(=O)c2c[nH]c3ncc(Cl)cc23)c1F
Summary of the method: as §1

barasertib = compound: CCN(CCCOc1ccc2c(Nc3cc(CC(=O)Nc4cccc(F)c4)[nH]n3)ncnc2c1)CCOP(=O)(O)O [barasertib]
Summary of the method: as §1

[2] = compound: CC[C@@H]1C(=O)N(C)c2cnc(Nc3ccc(C(=O)NC4CCN(C)CC4)cc3OC)nc2N1C1CCCC1
Summary of the method: as §1

volasertib = compound: CC[C@@H]1C(=O)N(C)c2cnc(Nc3ccc(C(=O)N[C@H]4CC[C@H](N5CCN(CC6CC6)CC5)CC4)cc3OC)nc2N1C(C)C [volasertib]
Summary of the method: as §1

[3] = compound: CCn1c(C(=O)N(C2CC2)C2CC2)cc2c3c(ncn3C)c(Nc3cc(C)n(C)n3)nc21
Summary of the method: as §1

[4] = compound: CCn1cc(-c2ccnc3[nH]c(-c4cccc(CN(C)C)c4)cc23)c(-c2ccc(NC(=O)N(C)C)cc2)n1
Summary of the method: as §1

[5] = compound: CN1CCC(CNc2ccc3ncc(-c4cccc(OC(F)(F)F)c4)n3n2)CC1
Summary of the method: as §1

saracatinib = compound: CN1CCN(CCOc2cc(OC3CCOCC3)c3c(Nc4c(Cl)ccc5c4OCO5)ncnc3c2)CC1 [saracatinib]
Summary of the method: as §1

sotrastaurin = compound: CN1CCN(c2nc(C3=C(c4c[nH]c5ccccc45)C(=O)NC3=O)c3ccccc3n2)CC1 [sotrastaurin]
Summary of the method: as §1

UniProt Q8N4N3, sequence (Q8N4N3 whole entry, looked up): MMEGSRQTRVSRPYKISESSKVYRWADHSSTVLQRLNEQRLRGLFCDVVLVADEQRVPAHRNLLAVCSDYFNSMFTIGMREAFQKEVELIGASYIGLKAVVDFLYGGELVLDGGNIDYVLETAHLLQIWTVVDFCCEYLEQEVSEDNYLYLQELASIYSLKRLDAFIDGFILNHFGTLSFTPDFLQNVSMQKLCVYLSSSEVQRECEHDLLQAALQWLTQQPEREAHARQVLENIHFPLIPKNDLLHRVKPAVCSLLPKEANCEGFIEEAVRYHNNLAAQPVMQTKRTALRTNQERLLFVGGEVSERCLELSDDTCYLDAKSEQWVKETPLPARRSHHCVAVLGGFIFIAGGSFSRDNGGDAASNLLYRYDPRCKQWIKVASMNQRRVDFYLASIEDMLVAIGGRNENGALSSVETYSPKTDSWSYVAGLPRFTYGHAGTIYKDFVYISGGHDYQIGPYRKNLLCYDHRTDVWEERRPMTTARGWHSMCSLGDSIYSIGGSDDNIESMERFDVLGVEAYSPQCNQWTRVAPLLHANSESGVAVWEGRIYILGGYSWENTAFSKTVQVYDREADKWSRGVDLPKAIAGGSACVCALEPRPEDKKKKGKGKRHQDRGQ
UniProt Q6P0Q8, sequence (Q6P0Q8 whole entry, looked up): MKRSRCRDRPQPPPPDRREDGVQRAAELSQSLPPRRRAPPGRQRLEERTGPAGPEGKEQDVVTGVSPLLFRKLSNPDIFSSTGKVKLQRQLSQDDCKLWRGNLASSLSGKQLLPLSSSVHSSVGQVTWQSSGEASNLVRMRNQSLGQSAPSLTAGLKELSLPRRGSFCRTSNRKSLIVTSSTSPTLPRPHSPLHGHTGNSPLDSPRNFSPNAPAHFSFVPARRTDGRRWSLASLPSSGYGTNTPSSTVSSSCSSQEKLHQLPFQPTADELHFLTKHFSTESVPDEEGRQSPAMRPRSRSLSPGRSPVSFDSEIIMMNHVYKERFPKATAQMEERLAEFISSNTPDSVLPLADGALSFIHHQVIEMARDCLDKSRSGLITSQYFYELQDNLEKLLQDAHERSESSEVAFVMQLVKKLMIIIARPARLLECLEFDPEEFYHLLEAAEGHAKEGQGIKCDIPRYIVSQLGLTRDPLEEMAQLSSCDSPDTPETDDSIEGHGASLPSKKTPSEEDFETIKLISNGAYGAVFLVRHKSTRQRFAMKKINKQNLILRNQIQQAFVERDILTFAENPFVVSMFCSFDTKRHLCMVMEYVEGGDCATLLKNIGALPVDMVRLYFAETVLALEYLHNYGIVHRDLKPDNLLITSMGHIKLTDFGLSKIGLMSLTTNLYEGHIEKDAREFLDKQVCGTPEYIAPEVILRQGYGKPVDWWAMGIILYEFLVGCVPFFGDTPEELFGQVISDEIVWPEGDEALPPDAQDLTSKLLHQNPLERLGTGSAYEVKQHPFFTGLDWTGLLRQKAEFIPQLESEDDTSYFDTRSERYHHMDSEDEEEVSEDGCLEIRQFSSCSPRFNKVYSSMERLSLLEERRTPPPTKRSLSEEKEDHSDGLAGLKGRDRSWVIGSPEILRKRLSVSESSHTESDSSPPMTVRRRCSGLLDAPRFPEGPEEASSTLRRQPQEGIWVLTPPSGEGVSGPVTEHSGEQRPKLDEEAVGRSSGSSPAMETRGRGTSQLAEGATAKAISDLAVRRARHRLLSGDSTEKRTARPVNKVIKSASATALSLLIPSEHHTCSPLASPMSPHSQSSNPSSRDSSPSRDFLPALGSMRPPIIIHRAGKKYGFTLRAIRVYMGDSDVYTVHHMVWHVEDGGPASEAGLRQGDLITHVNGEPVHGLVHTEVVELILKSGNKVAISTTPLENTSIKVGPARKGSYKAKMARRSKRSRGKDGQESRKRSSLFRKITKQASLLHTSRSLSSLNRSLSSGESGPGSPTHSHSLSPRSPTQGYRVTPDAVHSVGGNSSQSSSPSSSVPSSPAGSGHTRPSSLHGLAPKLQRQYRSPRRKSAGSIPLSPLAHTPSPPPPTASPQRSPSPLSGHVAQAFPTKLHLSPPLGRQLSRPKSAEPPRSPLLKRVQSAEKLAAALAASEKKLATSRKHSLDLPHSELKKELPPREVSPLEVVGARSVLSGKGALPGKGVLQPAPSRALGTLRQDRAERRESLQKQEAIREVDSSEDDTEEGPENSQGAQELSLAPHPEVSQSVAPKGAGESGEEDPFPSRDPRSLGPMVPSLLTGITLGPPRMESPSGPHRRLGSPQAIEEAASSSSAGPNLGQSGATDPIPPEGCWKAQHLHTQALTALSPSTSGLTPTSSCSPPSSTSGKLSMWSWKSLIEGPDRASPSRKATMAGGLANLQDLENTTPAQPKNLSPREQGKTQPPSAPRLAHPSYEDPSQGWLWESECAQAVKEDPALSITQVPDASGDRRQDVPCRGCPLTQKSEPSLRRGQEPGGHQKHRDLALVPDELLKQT
UniProt Q9BVC4, sequence (Q9BVC4 whole entry, looked up): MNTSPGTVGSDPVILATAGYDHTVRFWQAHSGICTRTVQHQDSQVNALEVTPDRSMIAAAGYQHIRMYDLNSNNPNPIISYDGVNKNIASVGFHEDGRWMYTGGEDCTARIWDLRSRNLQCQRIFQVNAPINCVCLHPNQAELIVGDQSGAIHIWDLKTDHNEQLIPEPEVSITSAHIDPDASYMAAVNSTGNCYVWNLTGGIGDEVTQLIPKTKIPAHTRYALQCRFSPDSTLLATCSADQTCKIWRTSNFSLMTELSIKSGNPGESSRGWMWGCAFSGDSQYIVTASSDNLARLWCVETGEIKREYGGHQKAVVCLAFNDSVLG
UniProt Q9NS87, sequence (Q9NS87 whole entry, looked up): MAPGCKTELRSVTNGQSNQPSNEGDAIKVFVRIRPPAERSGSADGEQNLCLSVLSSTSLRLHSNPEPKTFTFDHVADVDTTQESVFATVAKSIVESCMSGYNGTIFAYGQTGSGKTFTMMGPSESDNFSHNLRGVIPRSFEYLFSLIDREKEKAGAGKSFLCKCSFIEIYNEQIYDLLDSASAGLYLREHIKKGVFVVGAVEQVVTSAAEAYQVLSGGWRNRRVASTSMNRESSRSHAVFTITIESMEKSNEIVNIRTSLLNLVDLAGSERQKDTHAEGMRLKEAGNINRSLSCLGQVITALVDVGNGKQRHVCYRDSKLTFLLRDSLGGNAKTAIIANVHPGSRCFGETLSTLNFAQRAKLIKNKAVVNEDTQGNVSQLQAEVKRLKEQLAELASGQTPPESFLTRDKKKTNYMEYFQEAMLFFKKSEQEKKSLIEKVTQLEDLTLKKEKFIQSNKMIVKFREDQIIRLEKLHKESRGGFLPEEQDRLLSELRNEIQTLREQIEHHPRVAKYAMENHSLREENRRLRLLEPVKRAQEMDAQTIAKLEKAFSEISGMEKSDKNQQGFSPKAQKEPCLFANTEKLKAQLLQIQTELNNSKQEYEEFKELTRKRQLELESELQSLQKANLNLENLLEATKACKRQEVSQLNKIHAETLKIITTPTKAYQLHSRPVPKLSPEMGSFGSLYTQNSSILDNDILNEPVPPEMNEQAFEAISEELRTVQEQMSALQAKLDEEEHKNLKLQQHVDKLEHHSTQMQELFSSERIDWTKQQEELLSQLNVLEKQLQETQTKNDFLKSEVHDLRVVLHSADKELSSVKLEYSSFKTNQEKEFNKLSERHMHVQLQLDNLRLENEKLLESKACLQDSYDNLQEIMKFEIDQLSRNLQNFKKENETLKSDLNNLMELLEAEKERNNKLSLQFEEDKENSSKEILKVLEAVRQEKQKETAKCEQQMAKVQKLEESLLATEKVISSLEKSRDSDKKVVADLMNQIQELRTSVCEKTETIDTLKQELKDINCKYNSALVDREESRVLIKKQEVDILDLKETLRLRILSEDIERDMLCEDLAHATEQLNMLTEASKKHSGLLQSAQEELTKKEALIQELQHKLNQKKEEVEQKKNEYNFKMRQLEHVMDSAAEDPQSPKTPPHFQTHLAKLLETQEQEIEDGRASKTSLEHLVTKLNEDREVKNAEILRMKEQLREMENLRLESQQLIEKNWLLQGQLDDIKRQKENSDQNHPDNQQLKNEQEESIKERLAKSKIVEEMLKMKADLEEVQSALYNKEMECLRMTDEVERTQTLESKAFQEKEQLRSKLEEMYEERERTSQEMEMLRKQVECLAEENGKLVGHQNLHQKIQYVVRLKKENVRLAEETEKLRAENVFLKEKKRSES
UniProt Q9Y250, sequence (Q9Y250 whole entry, looked up): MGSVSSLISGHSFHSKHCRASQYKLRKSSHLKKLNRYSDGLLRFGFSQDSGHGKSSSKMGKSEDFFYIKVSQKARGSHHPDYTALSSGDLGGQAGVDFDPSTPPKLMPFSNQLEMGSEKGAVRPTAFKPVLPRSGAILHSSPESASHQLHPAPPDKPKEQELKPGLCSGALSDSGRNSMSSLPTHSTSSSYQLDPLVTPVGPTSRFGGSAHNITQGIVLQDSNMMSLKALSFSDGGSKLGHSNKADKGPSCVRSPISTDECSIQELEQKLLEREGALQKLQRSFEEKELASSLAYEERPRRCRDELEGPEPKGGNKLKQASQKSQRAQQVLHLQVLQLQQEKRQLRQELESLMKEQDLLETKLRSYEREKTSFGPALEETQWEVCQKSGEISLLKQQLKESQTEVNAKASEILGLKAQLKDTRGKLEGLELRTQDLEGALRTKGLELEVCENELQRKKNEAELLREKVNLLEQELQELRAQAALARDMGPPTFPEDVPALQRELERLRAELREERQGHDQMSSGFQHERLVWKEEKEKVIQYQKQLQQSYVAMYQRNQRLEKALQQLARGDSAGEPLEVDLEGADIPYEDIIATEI
UniProt Q16539, sequence (Q16539 whole entry, looked up): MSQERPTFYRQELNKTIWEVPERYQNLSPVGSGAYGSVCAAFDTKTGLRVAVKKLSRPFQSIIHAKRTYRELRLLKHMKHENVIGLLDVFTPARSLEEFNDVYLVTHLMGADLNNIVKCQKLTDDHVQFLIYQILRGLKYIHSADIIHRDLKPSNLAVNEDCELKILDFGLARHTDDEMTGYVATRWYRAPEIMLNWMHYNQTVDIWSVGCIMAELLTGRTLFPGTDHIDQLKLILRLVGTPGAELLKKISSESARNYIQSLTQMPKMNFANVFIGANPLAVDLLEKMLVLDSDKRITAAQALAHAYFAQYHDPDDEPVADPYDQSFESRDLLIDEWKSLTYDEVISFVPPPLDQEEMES

Target	log2 fold change (vemurafenib)	log2 fold change [1]	log2 fold change (barasertib)	log2 fold change [2]	log2 fold change (volasertib)	log2 fold change [3]	log2 fold change [4]	log2 fold change [5]	log2 fold change (saracatinib)	log2 fold change (sotrastaurin)
MOCS1 isoform 8 (UniProt Q9NZB8)	0.063	0.022	0.166	-0.043	-0.004	-0.015	-0.063	-0.013	0.006	-0.018
LIMK2 isoform 3 (UniProt P53671)	0.031	0.046	-0.062	-0.173	-0.002	-0.046	0.963 (active)	0.023	-0.017	-0.05
MCU (UniProt Q8NE86)	0.011	0.017	0.077	-0.085	-0.033	-0.049	-0.062	-0.099	0.04	0.017
KPNA2 (UniProt P52292)	0.001	0	0.05	-0.037	-0.051	0.004	-0.033	-0.041	0.005	0.038
MAT2B (UniProt Q9NZL9)	0.036	0.016	0.001	-0.019	-0.006	-0.015	0.13	0	-0.018	0.013
MAP7D3 (UniProt Q8IWC1)	-0.153	-0.039	-0.031	-0.056	0.018	0.029	-0.053	-0.006	-0.019	-0.024
MRPL15 (UniProt Q9P015)	0.004	0.025	-0.04	0.024	-0.018	-0.062	-0.509 (active)	0.174	-0.07	0.023
MAPKAPK3 (UniProt Q16644)	-0.02	-0.018	0.015	-0.145	0.002	0.028	-0.001	-0.067	0.003	-0.014
MAP4K4 isoform 3 (UniProt O95819)	-0.185	-0.119	-0.029	-0.071	0.011	-0.011	0.169	-0.158	0.082	–
MAST2 (UniProt Q6P0Q8)	0.134	-0.062	0.105	0.068	0.045	-0.127	0.102	0.06	0.056	-0.024
MITD1 (UniProt Q8WV92)	0.044	0.001	0.057	0.013	-0.07	-0.031	-0.269	-0.163	0.024	0.039
LZTS1 (UniProt Q9Y250)	-0.047	-0.034	0.218	0.042	0.074	-0.53	0.493	-0.132	0	-0.116
MAPK14 isoform 2 (UniProt Q16539)	0.189	0.046	0.079	-0.076	-0.078	0.003	0.303	-0.101	0.192	-0.029
LSS (UniProt P48449)	0.016	-0.009	0.044	-0.078	0.434 (active)	-0.009	-0.09	0.123	-0.043	0
KIF11 (UniProt P52732)	-0.027	0.003	0.023	-0.011	-0.024	0.025	-0.055	0.018	0.023	0.026
KIF15 (UniProt Q9NS87)	-0.01	0.045	0.016	-0.018	-0.053	0.036	0.006	-0.036	0.019	0
KIF2C (UniProt Q99661)	0.01	0.004	0.008	-0.058	-0.023	0.016	0.006	-0.015	-0.015	0.02
LARS2 (UniProt Q15031)	-0.015	0.007	0.077	-0.103	-0.081	0.061	0.024	-0.073	0.029	0.072
MARK1 (UniProt Q9P0L2)	-0.006	0.064	-0.038	-0.045	-0.019	-0.018	-0.06	-0.241	0.021	-0.17
LRRC7 (UniProt Q96NW7)	0.112	-0.024	0.062	0.056	0.047	-0.008	-0.033	-0.043	-0.044	-0.012
MCCC1 (UniProt Q96RQ3)	0.065	0.009	0.015	0.005	-0.034	-0.025	0.139	-0.059	0.028	0.054
MAD2L2 (UniProt Q9UI95)	-0.028	0.246	0.013	-0.065	0.044	0.089	-0.036	-0.051	0.079	-0.006
KIF4A (UniProt O95239)	0.005	0.035	-0.02	-0.021	-0.055	0.003	0.013	-0.07	0.007	-0.003
KLHL36 (UniProt Q8N4N3)	0.024	0.106	-0.088	0.077	-0.127	0.1	-0.006	-0.048	-0.031	0.099
MLST8 (UniProt Q9BVC4)	0.025	0.029	0.074	0.026	-0.009	0.023	-0.03	0.012	0.075	-0.045
MORF4L1 isoform 2 (UniProt Q9UBU8)	0.034	-0.017	0.007	0.016	0	-0.005	-0.036	0.131	0.038	0.019
LAMP1 (UniProt P11279)	-0.009	0.02	0.001	0.059	0.056	-0.097	-0.508 (active)	0.24	0.018	0.022
KIF4B (UniProt Q2VIQ3)	-0.026	0.047	-0.015	-0.102	-0.003	0.009	0.007	-0.073	-0.002	-0.01
MAPK6 (UniProt Q16659)	0.006	0.001	0.047	0.034	-0.001	-0.029	0.221 (active)	-0.02	-0.014	0.014
MGAT5 (UniProt Q09328)	-0.254	-0.07	0.062	-0.08	-0.065	0.021	0.094	-0.138	-0.036	0.002
